Screening data from PubChem BioAssay.
Hits are enriched below; roughly 1.3% of the tested compounds scored in any of these assays.
AmpC inh no detg = AmpC beta-lactamase inhibition without detergent. P00811. AmpC nitrocefin hydrolysis, absorbance 480 nm, 0.0001% Triton. Potency, µM (highest dose often 57.1 µM), inactives show at the highest dose activity change, negative = inhibition, actives largely listed as inhibitors. 0.52% of 330,000 active;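 further: plate controls were no compound for no effect and no enzyme for full effect; nearly all actives have a fitted effect of over 20% in size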
Target sequence (P00811 whole entry, looked up): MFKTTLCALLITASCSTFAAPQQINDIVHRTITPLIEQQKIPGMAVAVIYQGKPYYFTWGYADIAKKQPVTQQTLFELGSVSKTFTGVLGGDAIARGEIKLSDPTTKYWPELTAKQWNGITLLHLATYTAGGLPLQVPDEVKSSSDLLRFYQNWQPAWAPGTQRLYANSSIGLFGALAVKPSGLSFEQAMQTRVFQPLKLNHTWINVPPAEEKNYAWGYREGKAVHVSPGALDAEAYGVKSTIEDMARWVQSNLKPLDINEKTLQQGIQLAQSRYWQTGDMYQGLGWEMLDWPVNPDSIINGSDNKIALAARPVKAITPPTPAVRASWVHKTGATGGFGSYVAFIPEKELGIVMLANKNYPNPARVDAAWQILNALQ
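AmpC (5.3 nM in the dispensed reagent) in 20 mM phosphate pH 7.0 with 0.01% (detergent screen) or 0.0001% Triton X-100 was preincubated with compounds for 15 min at room temperature. Nitrocefin was then added from an 800 uM solution, and hydrolysis was followed at 480 nm.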
Vaccinia Venus = inhibitors of vaccinia virus (Venus reporter); Vaccinia virus Venus reporter expression, fluorescence; Potency, µM (doses to about 36.5 µM), inactives show at the highest dose activity change, negative = inhibition, most hits filed as inhibitors; 0.46% of 330,000 active; calls by dose curve; tested in A549 cells; further: on the % scale 0 is the no-effect control and ±100 the full control effect; nearly all actives have a fitted effect of over 30% in size
VACV mCherry inh = inhibitors of vaccinia virus infection (mCherry reporter signal). Potency, µM (series often up to 36.5 µM), for inactives: at the top dose activity change, negative = inhibition, usual class: inhibitors. 0.63% of 310,000 active. Vaccinia virus mCherry reporter infection, fluorescence; calls by dose curve; tested in A549 cells; further: on the % scale 0 is the no-effect control and ±100 the full control effect; nearly all actives have a fitted effect of over 35% in size
AmpC detergent = inhibitors of E. coli AmpC beta-lactamase with detergent | AmpC hydrolysis of nitrocefin, absorbance 480 nm, 0.01% Triton | P00811 | 0.041% of 370,000 active | Potency, µM (highest dose often 114 µM), inactives show at the top dose activity change, negative = inhibition, hits mostly inhibitors;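 further: 0% = no-compound wells and -100% = no-enzyme wells; nearly all actives have a fitted effect of over 25% in size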
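20 mM phosphate pH 7.0 + 0.01% (detergent screen) or 0.0001% Triton X-100; 5.3 nM AmpC reagent; cpd preinc 15 min RT; nitrocefin (800 uM stock) to start; A480 q20 s × 4 min; Activity was normalised to no-enzyme and no-compound control wells.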
SARS PLP yeast = blocks SARS-CoV papain-like protease in a yeast assay. 0.19% of 330,000 active. Potency, µM (doses to about 32.9 µM), for inactives: at the highest dose activity, positive = growth rescue, most hits filed as activators. S. cerevisiae expressing SARS-CoV PLpro, growth rescue; calls by dose curve; further: 0% is about no effect; nearly all actives have a fitted effect of over 55% in size
An asterisk follows results filed as active; [ ] = dose if it differs, or a comment. Unless noted, the call rests on the fitted dose curve; in most records, active means well fitted curve in the direction sought with a large enough effect; inconclusive means small, poorly fitted or top-dose-only effect, or another doubt; inactive means no such curve, though single readings can be large; an effect the other way counts as inactive or inconclusive. Potency means the concentration at half of the fitted maximal effect.

How did CCN1CCN(Cc2ccc(NC(=O)c3cc(NC(=O)c4cc(-c5ccc(OC)cc5)n[nH]4)cc(OC)c3)cc2C(F)(F)F)CC1 do in these assays?
AmpC inh no detg: 55%; Vaccinia Venus: 10µM*; VACV mCherry inh: inconclusive; AmpC detergent: 4%; SARS PLP yeast: 1%

Results for C[C@H]1O[C@@H](OC2CC[C@]3(C=O)[C@H]4CC[C@]5(C)[C@@H](C6=CC(=O)OC6)CC[C@]5(O)[C@@H]4CC[C@]3(O)C2)CC2OC(C)(C)OC21 (some centres not stated) ?
AmpC inh no detg: 124%; Vaccinia Venus: 0.28µM*; VACV mCherry inh: inconclusive; AmpC detergent: -7%; SARS PLP yeast: 0%

What do the screens show for `CCCCCCNC(=O)O[C@H]1Cn2c(=O)ccc(=O)n2[C@@H]2CN(S(=O)(=O)c3ccc(C)cc3)C[C@]12O`?
Vaccinia Venus: 10µM*; VACV mCherry inh: inconclusive

What do the screens show for `CN(C)S(=O)(=O)c1cccc(-n2sc3ccccc3c2=O)c1`?
AmpC inh no detg: 35µM*; Vaccinia Venus: -20%; VACV mCherry inh: -1%; AmpC detergent: -2%; SARS PLP yeast: -6%

What do the screens show for `O=C(Nc1cccc(-c2csc(Nc3cccc(C(F)(F)F)c3)n2)c1)c1ccccc1`?
AmpC inh no detg: 2µM*; Vaccinia Venus: inconclusive; VACV mCherry inh: inconclusive; AmpC detergent: -1%; SARS PLP yeast: -10%

How did COc1cc(-c2nnc3sc(C4CCCCC4)nn23)cc(OC)c1OC do in these assays?
AmpC inh no detg: 121%; Vaccinia Venus: 5.6µM*; VACV mCherry inh: inconclusive; AmpC detergent: inconclusive; SARS PLP yeast: -2%

Results for Cc1ccc(CNC(=O)c2cccc(Nc3nc4ccccc4n4nnnc34)c2)cc1 ?
Vaccinia Venus: 7.9µM*; VACV mCherry inh: 6.3µM*; AmpC detergent: -3%

How did N#C/C(=C/c1ccc(Sc2nc3ccccc3[nH]2)o1)c1cccc(Br)c1 do in these assays?
AmpC inh no detg: -54%; Vaccinia Venus: inconclusive; VACV mCherry inh: 20µM*; AmpC detergent: -3%; SARS PLP yeast: -2%

Results for Cn1c(=O)c(Oc2cc(Cl)cc(Cl)c2)nc2ccccc21 ?
AmpC inh no detg: 0.4µM*; Vaccinia Venus: 0%; VACV mCherry inh: 0%; AmpC detergent: 2%; SARS PLP yeast: -1%

What do the screens show for `COc1cc(CNCCc2ccc(S(N)(=O)=O)cc2)ccc1OCc1ccc(Cl)cc1`?
AmpC inh no detg: -2%; AmpC detergent: -2%; SARS PLP yeast: -8%

Results for Cc1cc2ncn(/N=C/c3ccc([N+](=O)[O-])s3)c2cc1C ?
AmpC inh no detg: 8%; Vaccinia Venus: inconclusive; VACV mCherry inh: inconclusive; AmpC detergent: -10%; SARS PLP yeast: -87%

Results for COC(=O)c1ccccc1C(=O)N1CCc2c(cnc(C)c2CNC(=O)c2ccccc2F)C1 ?
Vaccinia Venus: -5%; VACV mCherry inh: -11%

How did CC(Oc1ccccc1)C(=O)NC1C(=O)N2C1SC(C)(C)C2C(=O)O (configuration not stated) do in these assays?
AmpC inh no detg: inconclusive; Vaccinia Venus: -11%; VACV mCherry inh: -7%; AmpC detergent: 35µM*; SARS PLP yeast: 0%

How did COc1cccc(CNC(=O)c2c(OC)cc(=O)n3c2CCN(C(=O)c2ccc(C)s2)CC3)c1 do in these assays?
Vaccinia Venus: -5%; VACV mCherry inh: inactive

What do the screens show for `Cc1[nH]c2ccccc2c1/C=C/c1nc2ccccc2c(=O)[nH]1`?
AmpC inh no detg: -9%; Vaccinia Venus: inconclusive; VACV mCherry inh: 13µM*; AmpC detergent: 1%; SARS PLP yeast: 2%

What do the screens show for `Cc1ccc2c(c1)-c1cc(C)nn1C(c1cc(Br)ccc1O)N2` (configuration not stated)?
Vaccinia Venus: -13%; VACV mCherry inh: -30%; AmpC detergent: -1%

How did Cc1cc2c(c(-c3cnccn3)c1)OC(CNC(=O)c1cc(C(C)C)[nH]n1)C2 (configuration not stated) do in these assays?
Vaccinia Venus: -17%; VACV mCherry inh: inactive

Results for CN(C)CCCN(C(=O)c1cc2cc([N+](=O)[O-])ccc2s1)c1nc2cc3c(cc2s1)OCCO3 ?
AmpC inh no detg: 61%; Vaccinia Venus: 13µM*; VACV mCherry inh: 14µM*; AmpC detergent: -13%; SARS PLP yeast: -2%

Results for COc1ccccc1CN1CCOc2ccc(C(C)(O)CN(C)C)cc2C1 (configuration not stated) ?
Vaccinia Venus: -13%; VACV mCherry inh: -3%
